# Source: PubChem BioAssay (NCATS)
# Several values for one entry are separate records, joined by “and”; a condition that tells them apart may be missing. Identical values can stand only once. Records with an inconclusive call do not appear. Activity calls are given as the source filed them. Unless noted, the call rests on the fitted dose curve; in most records, active means well fitted curve in either direction with a large enough effect (not every such curve was filed as active); inconclusive means small, poorly fitted or top-dose-only effect, or another doubt; inactive means flat fitted curve, though single readings scatter.
# Legend:
# [1] = target: Lysosomal acid glucosylceramidase (Homo sapiens) (UniProt P04062); test: Glucocerebrosidase-p2 (AID 348; in the data active means potency below about 10 µM; further: potency means the concentration at half of the fitted maximal effect); conditions: purified GBA, blue fluorogenic substrate, 40 min
# Summary of the method: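 Normal human glucocerebrosidase (0.2 nM) with blue fluorogenic substrate (80 uM final) in citrate/phosphate pH 5.9 with 10mM sodium taurocholate, 0.01% tween-20; 40 min RT, NaOH/glycine stop; fluorescence Ex 365/Em 440; AC50 from a titration from 0.6 nM upwards.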
# [2] = AP1 Signaling Pathway (AID 357); conditions: ME-180 AP-1-bla reporter, EGF-induced, beta-lactamase ratio, 5 h; at 7.69 µM (top of the series) unless noted;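 further: ME-180 reporter cells stimulated with EGF at its EC50 level; on the % scale 0 is the no-effect control and ±100 the full control effect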
# Summary of the method: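 In this screen, ME-180 cells in Opti-MEM with 0.5% dialyzed FBS received EC50 EGF and compound titrations for 5 h. AP-1 reporter beta-lactamase was detected via CCF4 ratio, giving AC50 for positive and negative modulators.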
# [3] = target: Cytochrome P450 1A2 (Homo sapiens) (UniProt P05177); test: p450-cyp1a2 (AID 410; calls by dose curve; further: potency means the concentration at half of the fitted maximal effect;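 on activity change, negative = inhibition: -100% = full effect of reference inhibitor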); conditions: recombinant CYP1A2, luciferin-ME demethylation, luminescence; series mostly up to 57 µM
# Summary of the method: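 20nM CYP1A2, 100uM Luciferin-ME (=Km), 100mM KPO4; cpd 10 min RT; +NADPH regen, 60 min RT; stop/detect 20 min; luminescence. Normalized to furafylline 57 uM = full inhibition.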
# [4] = NFAT Signaling Pathway (AID 444); conditions: Jurkat NFAT-bla M1, carbachol, beta-lactamase ratio, 5 h; at 7.69 µM (top of the series) unless noted;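 further: carbachol stimulus at about its EC50 of 1 µM final; on the % scale 0 is the no-effect control and ±100 the full control effect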
# Summary of the method: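 Jurkat cells carrying an NFAT-driven β-lactamase reporter and co-transfected muscarinic M1 receptor were treated with compound plus carbachol (1 uM final, an EC50 level) for 5 h at 37 °C. CCF4 loading followed for 1 h at RT; 460/530 nm ratio gave %activity.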
# [5] = Stat Signaling Pathway (AID 446); conditions: ME-180 SIE beta-lactamase reporter, IL-6 stimulated, 5 h; at 7.69 µM (top of the series) unless noted;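 further: ME-180 cervical cancer cells given 40 pM IL-6 alongside compound; SIE-controlled beta-lactamase reporter measured as 460/530 nm FRET emission ratio; on the % scale 0 is the no-effect control and ±100 the full control effect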
# Summary of the method: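 Emission at 460 and 530 nm (excitation 405 nm) reports SIE-controlled beta-lactamase in ME-180 cells. Cells received compound with 40 pM IL-6 for 5 hrs at 37 C; data scaled between 300 pM IL-6 and 125 nM JAK-inhibitor controls.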
# [6] = target: Glucocorticoid receptor (Homo sapiens) (UniProt P04150); test: GR-EFC Redistribution (AID 451; calls by dose curve; further: potency means the concentration at half of the fitted maximal effect); conditions: CHO-K1 GR-EFC translocation, beta-gal luminescence, 2 h
# Summary of the method: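 CHO-K1 cells stably expressing nuclear-localized β-gal enzyme acceptor and GR fused C-terminally to the enzyme donor fragment; ligand-driven nuclear translocation restores β-gal by complementation. Compounds titrated up to 46 uM final, 2 h at 37 °C; luminescence read.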
# [7] = target: Mitogen-activated protein kinase 10 (Mus musculus) (UniProt Q61831); test: JNK3 AlphaScreen Assay (AID 530); conditions: JNK3 lysate, c-Jun phosphorylation; series mostly up to 57.1 µM;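 further: kinase came from lysate of stimulated human HepG2 cells; signal reports phosphorylation of biotinylated GST-cJun 1-79 at Ser73 with 10 µM ATP; on the % scale 0 is the no-effect control and ±100 the full control effect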
# Summary of the method: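 Biotinylated GST-cJun(1-79) served as substrate for JNK3 in HepG2 lysates stimulated with IL-1beta and TNF-alpha. ATP was 10 uM final, pH 7.6. Ser73 phosphorylation was quantified by AlphaScreen (680 nm excitation).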
# [8] = target: 3',5'-cyclic-AMP phosphodiesterase 4B (Homo sapiens) (UniProt Q07343); test: qHTS Assay for Inhibitors of PDE-IV (AID 607; active means well fitted activation curve with a large enough effect in the main read-out, with a control signal flat, not every such curve was filed as active; further: % of control where 0% means no effect); conditions: HEK293 ACTOne CNG channel cells, membrane potential fluorescence; series mostly up to 22.9 µM
# Summary of the method: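 The readout is membrane depolarisation from a cAMP-sensing CNG channel, detected with a potential dye at ex 535/em 590. Cells were HEK293-derived (endogenous PDE-IV) at 1000 cells/well, titrated up to 22.9 uM final.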
# [9] = qHTS Assay for Lipid Storage Modulators (AID 1519; calls by dose curve); conditions: Drosophila S3 cells, BODIPY lipid droplet/cell ratio, laser cytometry, cells loaded with oleic acid; for activity change, negative = inhibition: at 57.5 µM (top of the series)
# Summary of the method: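 Cells seeded at 5,000 per well were treated with compounds over a concentration series and loaded with oleic acid (400 uM, as added). Lipid droplet fluorescence (488 nm excitation, 500-530 nm channel) was read by laser-scanning cytometry and normalized to 20 uM Triacsin C.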
# [10] = target: Glucocorticoid receptor (Homo sapiens) (UniProt P04150); test: GR-GFP Redistribution (AID 450;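 active means compounds whose dose series gives a full or clear partial fitted curve of increased nuclear translocation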; further: potency means the concentration at half of the fitted maximal effect); conditions: U2OS GR-GFP nuclear translocation, laser cytometry, 2 h
# [11] = target: Cytochrome P450 3A4 (Homo sapiens) (UniProt P08684); test: qHTS Assay for Inhibitors and Substrates of Cytochrome P450 3A4 (AID 884; active means well fitted curve in the direction sought with a large enough effect; an effect the other way counts as inactive or inconclusive; further: nearly all actives have a fitted effect of over 50% in size; further: potency means the concentration at half of the fitted maximal effect); conditions: recombinant CYP3A4, Luciferin-PPXE luminescence; series mostly up to 57.1 µM
# Summary of the method: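 Luminescent readout of luciferin produced by CYP3A4 (20 nM) dealkylation of Luciferin-PPXE, 25 uM (its KM). NADPH-driven reaction ran 60 min at RT after 10 min compound preincubation; data scaled to 57 uM ketoconazole as 100% inhibition.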
# [12] = target: Cytochrome P450 3A4 (Homo sapiens) (UniProt P08684); test: qHTS Assay for Activators of Cytochrome P450 3A4 (AID 885; active means well fitted curve in the direction sought with a large enough effect; an effect the other way counts as inactive or inconclusive; further: nearly all actives have a fitted effect of over 65% in size); conditions: recombinant CYP3A4, Luciferin-PPXE luminescence, 60 min; series mostly up to 57.1 µM
# Summary of the method: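 Activators are scored by enhanced luminescence from CYP3A4 conversion of luciferin-PPXE (25uM, equal to KM) to luciferin, after 60 min at RT with an NADPH-regenerating system.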
# [13] = Confirmation and Secondary Assay for Modulators of Hemoglobin Beta Chain Splicing at IVS2 654 locus (AID 910; active means well fitted curve in the direction sought with a large enough effect; an effect the other way counts as inactive or inconclusive; further: % of control where 0% means no effect); conditions: HeLa EGFP-654 splicing reporter, GFP fluorescence, 48 h; series mostly up to 38.3 µM
# Summary of the method: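 HeLa cells stably carrying EGFP interrupted by mutant beta-globin IVS2-654 intron (CMV-driven) were treated with compound for 2 days at 37C; corrected splicing was scored as total peak GFP intensity per well (488 nm excitation, 500-520 nm emission).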
# [14] = Confirmation and Secondary Assay for Modulators of Hemoglobin Beta Chain Splicing at IVS2 705 locus (AID 930; active means well fitted curve in the direction sought with a large enough effect; an effect the other way counts as inactive or inconclusive;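 further: HeLa cells stably expressing the EGFP-705 splicing reporter; GFP fluorescence per well restored by corrected splicing of the IVS2-705 intron in EGFP; % of control where 0% means no effect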); conditions: HeLa EGFP-705 splicing reporter, GFP fluorescence, 48 h; series mostly up to 38.3 µM
# Summary of the method: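 HeLa cells stably carrying EGFP interrupted by mutant beta-globin intron 2 (IVS2-705) treated 2 days at 37C with compound; 500 nM antisense PNA as control. Correct splicing read as total peak GFP intensity per well by laser-scanning cytometry.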
# [15] = target: Cytochrome P450 2D6 (Homo sapiens) (UniProt P10635); test: qHTS Assay for Inhibitors and Substrates of Cytochrome P450 2D6 (AID 891; active means well fitted curve in the direction sought with a large enough effect; an effect the other way counts as inactive or inconclusive; further: potency means the concentration at half of the fitted maximal effect; nearly all actives have a fitted effect of over 60% in size); conditions: recombinant CYP2D6, luciferin-ME EGE luminescence; series mostly up to 57.1 µM
# Summary of the method: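 Luminescent read-out of luciferin formed by 5 nM human CYP2D6 demethylating 30 uM Luciferin-ME EGE (Km level) over 60 min at room temperature after NADPH regeneration addition. Data normalized to full inhibition by 1.43 uM quinidine.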
# [16] = target: Ubiquitin carboxyl-terminal hydrolase 1 (Homo sapiens) (UniProt O94782); test: Inhibitors of USP1/UAF1: Pilot qHTS (AID 504865; active means well fitted curve in the direction sought with a large enough effect; an effect the other way counts as inactive or inconclusive; further: nearly all actives have a fitted effect of over 35% in size; further: potency means the concentration at half of the fitted maximal effect); conditions: purified USP1/UAF1, Ub-rhodamine cleavage fluorescence; series mostly up to 54.9 µM
# Summary of the method: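 Kinetic fluorescence assay: 1nM USP1/UAF1, 15 min compound preincubation, then 150nM Ub-Rho; 480/540 nm.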
# [17] = target: Cytochrome P450 2C19 (Homo sapiens) (UniProt P33261); test: qHTS Assay for Inhibitors and Substrates of Cytochrome P450 2C19 (AID 899; active means well fitted curve in the direction sought with a large enough effect; an effect the other way counts as inactive or inconclusive; further: nearly all actives have a fitted effect of over 60% in size; further: potency means the concentration at half of the fitted maximal effect); conditions: recombinant CYP2C19, luciferin-H EGE luminescence; series mostly up to 57.1 µM
# Summary of the method: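 Human CYP2C19 (5nM) with Luciferin-H EGE at 10uM (its KM) in 50mM KPO4 was preincubated with compound for 10 min at 37C. NADPH regeneration started a 60 min 37C reaction. Luciferin was read by luminescence, normalized to 57uM ketoconazole.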
# [18] = qHTS Assay for Identification of Small Molecule Agonists for Hypoxia Response Element Signaling Pathway (AID 914; active means well fitted activation curve with a large enough effect in the signal ratio, with a control signal flat, not every such curve was filed as active; the % refers to the signal ratio; further: % of control where 0% means no effect); conditions: ME-180 (cervical carcinoma) HRE-bla reporter, beta-lactamase ratio, CoCl2, 17 h; activation: stronger effect = higher value
# Summary of the method: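 HRE-bla ME-180 cells with beta-lactamase reporter under hypoxia response element, compounds with EC50 CoCl2 for 17 hours at 37 C. CCF4 substrate, 460nm/530nm emission ratio gave %Activity; AC50 from titration series.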
# [19] = measured here: cell count channel max response
# [20] = measured here: lipid channel max response
# Sequence of 3',5'-cyclic-AMP phosphodiesterase 4B (Homo sapiens) (Q07343 whole entry, looked up): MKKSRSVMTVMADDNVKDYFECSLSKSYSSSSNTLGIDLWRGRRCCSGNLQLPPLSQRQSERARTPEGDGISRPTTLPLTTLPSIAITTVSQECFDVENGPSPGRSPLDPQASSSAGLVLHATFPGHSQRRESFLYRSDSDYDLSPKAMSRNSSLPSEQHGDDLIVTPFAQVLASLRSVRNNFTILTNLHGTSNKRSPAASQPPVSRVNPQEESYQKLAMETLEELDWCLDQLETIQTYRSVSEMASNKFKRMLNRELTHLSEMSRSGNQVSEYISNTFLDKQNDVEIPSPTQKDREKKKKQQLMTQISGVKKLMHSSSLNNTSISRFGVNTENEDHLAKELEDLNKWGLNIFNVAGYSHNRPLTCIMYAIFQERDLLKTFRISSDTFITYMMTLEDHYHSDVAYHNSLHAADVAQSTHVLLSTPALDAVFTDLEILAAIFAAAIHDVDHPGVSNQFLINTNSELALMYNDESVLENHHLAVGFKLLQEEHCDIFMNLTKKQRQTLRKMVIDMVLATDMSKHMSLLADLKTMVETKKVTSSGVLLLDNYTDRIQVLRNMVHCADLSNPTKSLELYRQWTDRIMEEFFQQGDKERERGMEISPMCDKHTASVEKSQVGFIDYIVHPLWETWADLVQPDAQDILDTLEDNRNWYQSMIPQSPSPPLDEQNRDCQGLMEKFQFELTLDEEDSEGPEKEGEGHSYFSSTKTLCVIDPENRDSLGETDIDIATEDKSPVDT
# Sequence of Glucocorticoid receptor (Homo sapiens) (P04150 whole entry, looked up, the tested form may be a part): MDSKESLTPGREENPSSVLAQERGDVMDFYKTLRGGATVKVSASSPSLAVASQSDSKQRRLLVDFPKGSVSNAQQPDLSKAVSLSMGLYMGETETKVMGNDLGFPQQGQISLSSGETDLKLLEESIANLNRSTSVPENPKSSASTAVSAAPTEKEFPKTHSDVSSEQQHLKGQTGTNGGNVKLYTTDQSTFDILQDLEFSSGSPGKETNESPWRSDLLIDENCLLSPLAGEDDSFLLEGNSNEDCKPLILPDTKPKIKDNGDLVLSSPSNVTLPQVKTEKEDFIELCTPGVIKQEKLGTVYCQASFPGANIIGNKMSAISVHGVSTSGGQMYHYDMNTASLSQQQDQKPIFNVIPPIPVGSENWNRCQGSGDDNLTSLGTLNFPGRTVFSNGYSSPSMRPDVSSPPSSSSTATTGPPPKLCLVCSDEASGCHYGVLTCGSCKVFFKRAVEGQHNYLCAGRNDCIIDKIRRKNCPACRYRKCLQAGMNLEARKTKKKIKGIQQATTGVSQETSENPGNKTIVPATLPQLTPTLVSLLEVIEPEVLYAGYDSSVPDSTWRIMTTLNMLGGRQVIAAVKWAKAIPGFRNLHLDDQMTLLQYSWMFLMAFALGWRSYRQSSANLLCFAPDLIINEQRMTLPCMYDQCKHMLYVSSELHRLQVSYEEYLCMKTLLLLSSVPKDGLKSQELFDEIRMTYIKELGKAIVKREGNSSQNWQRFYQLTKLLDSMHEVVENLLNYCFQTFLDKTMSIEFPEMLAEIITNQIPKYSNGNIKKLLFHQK
# Sequence of Cytochrome P450 3A4 (Homo sapiens) (P08684 whole entry, looked up): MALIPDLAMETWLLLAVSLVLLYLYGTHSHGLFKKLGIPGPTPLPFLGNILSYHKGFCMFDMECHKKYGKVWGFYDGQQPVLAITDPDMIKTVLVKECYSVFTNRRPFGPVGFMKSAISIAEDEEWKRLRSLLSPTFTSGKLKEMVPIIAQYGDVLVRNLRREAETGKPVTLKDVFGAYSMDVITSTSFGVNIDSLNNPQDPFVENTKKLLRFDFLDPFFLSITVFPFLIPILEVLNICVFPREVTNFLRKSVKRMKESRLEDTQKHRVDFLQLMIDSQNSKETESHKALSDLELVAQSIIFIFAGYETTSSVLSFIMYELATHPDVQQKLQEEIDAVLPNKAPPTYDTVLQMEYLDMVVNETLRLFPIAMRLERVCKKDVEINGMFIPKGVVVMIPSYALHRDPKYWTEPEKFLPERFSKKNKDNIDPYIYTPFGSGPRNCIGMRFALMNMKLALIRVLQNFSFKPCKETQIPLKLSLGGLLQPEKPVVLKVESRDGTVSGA
# Sequence of Lysosomal acid glucosylceramidase (Homo sapiens) (P04062 whole entry, looked up): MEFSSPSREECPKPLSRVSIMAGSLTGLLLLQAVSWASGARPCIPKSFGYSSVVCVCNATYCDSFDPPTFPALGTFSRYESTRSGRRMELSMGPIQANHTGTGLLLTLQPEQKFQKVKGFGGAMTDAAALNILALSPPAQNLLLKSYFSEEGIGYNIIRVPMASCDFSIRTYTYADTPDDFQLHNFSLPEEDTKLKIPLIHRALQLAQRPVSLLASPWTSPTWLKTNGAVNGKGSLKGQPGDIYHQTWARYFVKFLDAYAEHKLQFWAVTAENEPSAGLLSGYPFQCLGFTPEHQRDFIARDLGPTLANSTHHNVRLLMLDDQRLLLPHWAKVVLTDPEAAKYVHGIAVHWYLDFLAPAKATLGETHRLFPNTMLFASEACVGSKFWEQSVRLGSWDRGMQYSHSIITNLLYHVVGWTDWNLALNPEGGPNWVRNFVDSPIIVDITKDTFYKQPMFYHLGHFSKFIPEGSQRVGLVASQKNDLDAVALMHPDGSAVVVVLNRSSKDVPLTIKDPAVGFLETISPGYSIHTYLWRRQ
# Sequence of Ubiquitin carboxyl-terminal hydrolase 1 (Homo sapiens) (O94782 whole entry, looked up): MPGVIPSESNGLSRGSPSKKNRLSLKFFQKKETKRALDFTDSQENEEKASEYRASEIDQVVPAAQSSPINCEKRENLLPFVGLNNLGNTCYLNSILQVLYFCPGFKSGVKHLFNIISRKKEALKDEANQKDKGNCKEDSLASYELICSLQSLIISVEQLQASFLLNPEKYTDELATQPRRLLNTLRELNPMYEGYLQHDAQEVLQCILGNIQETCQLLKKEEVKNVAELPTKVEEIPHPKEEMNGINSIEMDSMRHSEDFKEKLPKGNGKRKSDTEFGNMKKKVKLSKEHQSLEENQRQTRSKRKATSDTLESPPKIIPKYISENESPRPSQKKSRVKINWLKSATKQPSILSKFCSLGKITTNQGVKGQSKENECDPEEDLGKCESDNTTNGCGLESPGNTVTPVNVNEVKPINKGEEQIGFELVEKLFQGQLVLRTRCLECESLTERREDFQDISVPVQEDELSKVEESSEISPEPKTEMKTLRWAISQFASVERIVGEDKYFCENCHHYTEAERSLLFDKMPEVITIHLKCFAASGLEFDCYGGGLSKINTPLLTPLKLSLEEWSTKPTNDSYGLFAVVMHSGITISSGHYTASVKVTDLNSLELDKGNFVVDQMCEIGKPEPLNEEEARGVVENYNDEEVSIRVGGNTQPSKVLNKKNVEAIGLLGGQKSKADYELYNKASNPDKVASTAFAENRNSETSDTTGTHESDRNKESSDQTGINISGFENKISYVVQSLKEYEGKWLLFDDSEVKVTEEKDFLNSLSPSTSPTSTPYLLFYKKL
# Sequence of Cytochrome P450 1A2 (Homo sapiens) (P05177 whole entry, looked up): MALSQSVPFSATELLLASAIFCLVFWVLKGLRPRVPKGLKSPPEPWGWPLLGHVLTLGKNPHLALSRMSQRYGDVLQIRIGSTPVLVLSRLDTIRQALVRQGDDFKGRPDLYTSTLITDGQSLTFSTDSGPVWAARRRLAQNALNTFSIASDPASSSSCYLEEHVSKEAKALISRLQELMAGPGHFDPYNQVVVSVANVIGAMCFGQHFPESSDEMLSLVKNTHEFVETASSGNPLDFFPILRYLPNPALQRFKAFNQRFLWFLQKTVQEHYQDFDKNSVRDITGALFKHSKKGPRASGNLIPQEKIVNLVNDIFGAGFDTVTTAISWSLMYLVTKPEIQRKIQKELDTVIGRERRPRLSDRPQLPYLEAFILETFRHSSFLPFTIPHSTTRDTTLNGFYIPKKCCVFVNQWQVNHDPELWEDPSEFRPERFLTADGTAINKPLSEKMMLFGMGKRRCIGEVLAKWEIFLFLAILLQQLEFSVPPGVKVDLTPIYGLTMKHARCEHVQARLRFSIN
# Sequence of Cytochrome P450 2C19 (Homo sapiens) (P33261 whole entry, looked up): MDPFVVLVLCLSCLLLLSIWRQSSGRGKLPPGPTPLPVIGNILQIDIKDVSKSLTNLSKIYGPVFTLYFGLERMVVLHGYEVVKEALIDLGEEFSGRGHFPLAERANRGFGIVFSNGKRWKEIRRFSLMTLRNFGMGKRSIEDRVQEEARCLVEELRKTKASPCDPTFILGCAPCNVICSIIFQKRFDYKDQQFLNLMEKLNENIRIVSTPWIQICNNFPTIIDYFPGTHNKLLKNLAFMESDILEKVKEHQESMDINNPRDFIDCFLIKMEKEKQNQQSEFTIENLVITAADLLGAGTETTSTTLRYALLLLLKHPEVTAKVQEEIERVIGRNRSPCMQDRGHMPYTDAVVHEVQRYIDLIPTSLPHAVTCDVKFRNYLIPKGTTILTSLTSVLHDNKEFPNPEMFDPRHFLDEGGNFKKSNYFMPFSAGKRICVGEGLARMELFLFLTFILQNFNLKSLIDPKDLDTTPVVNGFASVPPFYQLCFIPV
# Sequence of Cytochrome P450 2D6 (Homo sapiens) (P10635 whole entry, looked up): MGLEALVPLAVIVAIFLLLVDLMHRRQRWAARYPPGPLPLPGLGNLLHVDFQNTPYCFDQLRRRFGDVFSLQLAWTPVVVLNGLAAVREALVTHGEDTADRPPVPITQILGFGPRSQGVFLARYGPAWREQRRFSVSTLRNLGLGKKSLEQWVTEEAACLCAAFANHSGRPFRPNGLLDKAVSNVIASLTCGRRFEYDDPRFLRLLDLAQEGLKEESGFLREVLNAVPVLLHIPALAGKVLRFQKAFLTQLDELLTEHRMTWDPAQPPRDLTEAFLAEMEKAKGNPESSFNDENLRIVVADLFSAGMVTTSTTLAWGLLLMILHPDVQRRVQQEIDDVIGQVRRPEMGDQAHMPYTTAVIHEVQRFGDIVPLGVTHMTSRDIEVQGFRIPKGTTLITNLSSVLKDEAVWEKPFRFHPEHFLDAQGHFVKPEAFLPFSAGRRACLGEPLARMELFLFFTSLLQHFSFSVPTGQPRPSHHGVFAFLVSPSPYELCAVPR
Structure (SMILES),Potency [1],"activity change, negative = inhibition [2]",Potency [3],"activity change, negative = inhibition [4]","activity, negative = inhibition [5]",Potency [6],Potency [7],Potency [8],"activity change, negative = inhibition [9]","max response [9, 19]","max response [9, 20]",Potency [10],Potency [11],Potency [12],Potency [13],outcome [14],Potency [15],Potency [16],Potency [17],activation [18]
Cn1cccc1C(=O)N1CCC2(CC1)CN(Cc1cc(C(F)(F)F)cc(C(F)(F)F)c1)C2,> 11.4 µM (inactive),-5.13% (inactive),10 µM (active),15.4% (inactive),-14.1% (inactive),> 46 µM (inactive),inactive,inactive,-8.03% (inactive),-0.271%,-4.98%,–,–,–,–,–,–,–,–,–
Cc1cccc(CNc2ncncc2-c2ccccc2C(F)(F)F)c1,> 11.4 µM (inactive),-9.35% (inactive),12.6 µM (active),-6.75% (inactive),-0.642% (inactive),> 46 µM (inactive),inactive,–,4.45% (inactive),-2.27%,3.62%,> 46 µM (inactive),0.0794 µM (active),inactive,inactive,inactive,–,–,–,–
Cc1cccc(CNc2ccnc(-c3ccccc3CN(C)C)n2)c1,11.5 µM (inactive),-18% (inactive),3.16 µM (active),-18.8% (inactive),-5.22% (inactive),> 46 µM (inactive),inactive,–,3.61% (inactive),-8.06%,-5.18%,–,–,inactive,inactive,inactive,2.51 µM (active),inactive,–,–
CC(=O)N1CCC2(CC1)CCN(c1ccncc1)CC2,> 11.4 µM (inactive),-3.43% (inactive),inactive,-17.4% (inactive),-6.23% (inactive),> 46 µM (inactive),inactive,inactive,-1.07% (inactive),-6.73%,-6.95%,–,–,–,–,–,–,–,–,–
CC1=CC(=O)CC(C)(C)C1(O)/C=C/C(C)=C\C(=O)O (stereo unspecified),–,–,–,–,–,–,inactive,–,8.24% (inactive) and 1.12% (inactive),12.7% and 14.4%,25.4% and 14.8%,–,inactive,–,inactive,inactive,–,–,–,–
CN(Cc1ccco1)c1ccnc(-c2cccc(NS(C)(=O)=O)c2)n1,> 11.4 µM (inactive),-9.76% (inactive),1.26 µM (active),-2.37% (inactive),2.34% (inactive),> 46 µM (inactive),inactive,inactive,9.05% (inactive),18.7%,26.7%,> 46 µM (inactive),6.31 µM (active),inactive,inactive,inactive,–,inactive,–,–
COc1ccc2[nH]cc(CCNc3cc(-c4ccoc4)ncn3)c2c1,> 11.4 µM (inactive),-5.94% (inactive),0.631 µM (active),2.58% (inactive),2.87% (inactive),> 46 µM (inactive),inactive,inactive,11% (inactive),6.67%,17.6%,> 46 µM (inactive),–,inactive,inactive,inactive,–,inactive,5.01 µM (active),–
CN(C)Cc1ccccc1-c1nc(N(C)Cc2ccco2)c2ccccc2n1,> 11.4 µM (inactive),9.21% (inactive),0.794 µM (active),-18.4% (inactive),3.87% (inactive),> 46 µM (inactive),inactive,–,6.11% (inactive),17.4%,24.7%,> 46 µM (inactive),–,inactive,–,inactive,0.794 µM (active),inactive,–,–
COc1ccccc1CNc1ccnc(-c2ccccc2C(F)(F)F)n1,> 11.4 µM (inactive),-18.3% (inactive),10 µM (active),-19.1% (inactive),4.24% (inactive),> 46 µM (inactive),inactive,inactive,5.29% (inactive),-3.33%,2.88%,> 46 µM (inactive),–,inactive,inactive,inactive,–,20 µM (active),–,-5.47% (inactive)
COc1cccc(Nc2ncc3nc(C)c(=O)n(CCC#N)c3n2)c1,> 11.4 µM (inactive),-18.4% (inactive),1.26 µM (active),4.34% (inactive),-8.39% (inactive),–,inactive,inactive,-10.8% (inactive),-22.6%,-28.8%,> 9.22 µM (inactive),–,inactive,–,–,–,–,–,–
CN(C)C(=O)c1ccc(-c2nc(N(C)C)c3ccccc3n2)cc1,> 11.4 µM (inactive),-11.7% (inactive),10 µM (active),16.5% (inactive),2.64% (inactive),> 46 µM (inactive),inactive,–,8.51% (inactive),8.15%,13.9%,> 46 µM (inactive),–,inactive,inactive,inactive,–,inactive,inactive,–
Cc1occc(=O)c1O,–,–,–,–,–,–,inactive,–,8.81% (inactive),0.823%,13.2%,–,inactive,–,inactive,inactive,–,inactive,–,–
COc1cccc(-c2nccc(NC3CCNCC3)n2)c1,> 11.4 µM (inactive),6.93% (inactive),6.31 µM (active),8.54% (inactive),14.2% (inactive),> 46 µM (inactive),inactive,inactive,0.723% (inactive),4.24%,1.95%,> 46 µM (inactive),–,–,inactive,inactive,–,inactive,–,–
